Results taken from PubChem BioAssay AID1159580 (chemical genetic matrix, 2015).
Values joined by “and” are separate entries in the source; they are usually repeats but may differ in a detail not shown here. Equal entries are not always repeated. About 2,000 (36%) of roughly 5,500 compounds were called active. Not shown: some 18% with an inconclusive outcome. Rule as the data show it: active = normalized growth mostly below about 0.91 (no sharp cut-off); inconclusive = no clear call, values can overlap the other calls; inactive = mostly above about 0.92. The list shows a part of the results.

Assay: chemical genetic growth profiling, strain panel (AID 1159580);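 also: tested at 20 µM; growth read once vehicle control cultures reached saturation at 30 °C; 1 = growth at the plate median or of vehicle wells; lower values mean less growth of the strain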
Conditions: S. cerevisiae deletion strains, growth OD
[1] = locus YBR229C, strain ROT2, hits give low values
[2] = locus YDL101C, strain DUN1, hits give low values
[3] = locus YDR150W, strain NUM1, hits give low values
[4] = locus YEL061C, strain CIN8, hits give low values
[5] = locus YGR078C, strain PAC10, hits give low values
[6] = locus YHR030C, strain SLT2, hits give low values
[7] = locus YJR043C, strain POL32, hits give low values
[8] = locus YLR039C, strain RIC1, hits give low values
[9] = locus YLR262C, strain YPT6, hits give low values
[10] = locus YMR307W, strain GAS1, hits give low values
[11] = locus YHR079C, strain IRE1, hits give low values
[12] = locus YJL095W, strain BCK1, hits give low values
[13] = locus YJR066W, strain TOR1, hits give low values
[14] = locus YLR113W, strain HOG1, hits give low values
[15] = locus YNL183C, strain NPR1, hits give low values
[16] = locus YOR061W, strain CKA2, hits give low values
[17] = locus YOR231W, strain MKK1, hits give low values
[18] = locus YPL256C, strain CLN2, hits give low values

Measured: normalized growth

CN(C)/C=C1/C(=O)NN=C1CSc1ccccn1
inactive: locus YAL013W, strain DEP1, hits give low values 1 | [1] 0.999 | locus YCL061C, strain MRC1, hits give low values 1.03 | [2] 1.03 | [3] 1.04 | [4] 0.999 | [5] 1.02 | [6] 1.09 | locus YHR087W, strain rtc3, hits give low values 0.948 | [7] 1.02 | locus YJR075W, strain HOC1, hits give low values 1.01 | locus YKL190W, strain CNB1, hits give low values 1.02 | [8] 1.11 | locus YLR058C, strain SHM2 (second series), hits give low values 0.974 | locus YLR085C, strain ARP6, hits give low values 1.05 | [9] 1.02 | locus YML094W, strain GIM5, hits give low values 1.01 | locus YMR219W, strain ESC1, hits give low values 0.982 | locus YMR263W, strain SAP30, hits give low values 1.01 | [10] 1.07 | locus YNL153C, strain GIM3, hits give low values 1.03 | locus YNL298W, strain CLA4 (second series), hits give low values 1.04 | locus YNL322C, strain KRE1, hits give low values 0.985 | locus YNR030W, strain Alg12, hits give low values 1.01 | locus YPL055C, strain LGE1, hits give low values 0.972 | locus YPL241C, strain CIN2, hits give low values 1 | locus YPR135W, strain CTF4, hits give low values 1.09

O=C(Nc1cc2c(s1)-c1cc(Cl)ccc1SC2)Oc1ccccc1
inactive: locus YAR019C, strain CDC15, hits give low values 0.977 | locus YBL105C, strain PKC1, hits give low values 1.01 | locus YBR135W, strain CKS1, hits give low values 1.01 | locus YBR136W, strain MEC1, hits give low values 0.995 | locus YBR160W, strain CDC28, hits give low values 0.99 | locus YDL017W, strain CDC7, hits give low values 1.01 | locus YDL028C, strain MPS1, hits give low values 0.984 | [2] 0.989 | locus YDL108W, strain KIN28, hits give low values 0.986 | locus YDL132W, strain cdc53, hits give low values 1 | locus YDL214C, strain PRR2, hits give low values 0.928 | locus YDR052C, strain DBF4, hits give low values 0.997 | locus YDR054C, strain cdc34, hits give low values 0.999 | locus YDR226W, strain ADK1, hits give low values 1 | locus YDR477W, strain SNF1, hits give low values 0.964 | locus YER123W, strain YCK3, hits give low values 0.936 | locus YER133W, strain GLC7, hits give low values 0.972 | locus YFL009W, strain cdc4, hits give low values 0.997 | locus YFL029C, strain CAK1, hits give low values 0.978 | locus YFR003C, strain YPI1, hits give low values 0.998 | locus YFR019W, strain FAB1, hits give low values 0.927 | locus YFR028C, strain CDC14, hits give low values 1 | locus YGR040W, strain KSS1, hits give low values 0.97 | locus YGR052W, strain FMP48, hits give low values 1.01 | locus YGR092W, strain DBF2, hits give low values 0.966 | [6] 0.911 | [11] 0.939 | locus YHR082C, strain KSP1, hits give low values 0.962 | locus YHR205W, strain SCH9, hits give low values 0.914 | locus YIL147C, strain SLN1, hits give low values 0.994 | [12] 0.927 | locus YJL128C, strain PBS2, hits give low values 1.02 | locus YJL157C, strain FAR1, hits give low values 0.959 | locus YJR016C, strain ILV3, hits give low values 0.999 | locus YJR066W, strain TOR1 (second series), hits give low values 0.946 | [13] 0.951 | locus YKL048C, strain ELM1, hits give low values 0.98 | locus YKL067W, strain YNK1, hits give low values 0.946 | locus YKL101W, strain HSL1, hits give low values 0.953 | locus YKL193C, strain SDS22, hits give low values 1.01 | locus YKL203C, strain TOR2, hits give low values 1.01 | locus YLR133W, strain CKI1, hits give low values 0.938 | locus YLR403W, strain SFP1, hits give low values 0.946 | locus YML070W, strain DAK1, hits give low values 0.957 | locus YMR001C, strain CDC5, hits give low values 1 | locus YMR205C, strain PFK2 (second series), hits give low values 0.966 | locus YMR277W, strain FCP1, hits give low values 0.999 | locus YNL006W, strain LST8, hits give low values 0.99 | locus YNL020C, strain ARK1, hits give low values 0.938 | locus YNL161W, strain CBK1, hits give low values 0.993 | [15] 0.941 | locus YNL207W, strain RIO2, hits give low values 0.997 | locus YNL222W, strain SSU72, hits give low values 1.01 | locus YNL307C, strain MCK1 (second series), hits give low values 0.949 | locus YOL078W, strain AVO1, hits give low values 1 | locus YOL136C, strain PFK27, hits give low values 0.914 | [16] 0.934 | locus YOR119C, strain RIO1, hits give low values 0.988 | [17] 0.949 | locus YOR329C, strain SCD5, hits give low values 1 | locus YPL031C, strain PHO85, hits give low values 0.963 | locus YPL153C, strain RAD53, hits give low values 0.968 | locus YPL204W, strain HRR25, hits give low values 0.959 | locus YPL209C, strain IPL1, hits give low values 1 | [18] 0.912 | locus YPR025C, strain CCL1, hits give low values 1.01 | locus YPR106W, strain ISR1, hits give low values 0.997 | locus YPR111W, strain DBF20, hits give low values 1.01 | strain NNK1, hits give low values 1 | strain TSCII, hits give low values 1
active: [14] 0.849

COc1cccc(O)c1O
inactive: locus YBR021W, strain FUR4, hits give low values 1.02 | [1] 1.04 | locus YCL029C, strain bik1, hits give low values 1 | locus YDL035C, strain GPR1, hits give low values 1.03 | locus YDL074C, strain BRE1, hits give low values 1.01 | [2] 1.01 | locus YDL134C, strain PPH21, hits give low values 1.08 | locus YDL185W, strain tfp1, hits give low values 1.01 | locus YDL192W, strain arf1, hits give low values 1 | locus YDR101C, strain arx1, hits give low values 1.01 | [3] 1.04 | locus YDR162C, strain NBP2, hits give low values 1.07 | locus YDR318W, strain mcm21, hits give low values 1 | locus YDR388W, hits give low values 1.01 | locus YDR502C, strain sam2, hits give low values 1.01 | [4] 1.02 | locus YER110C, hits give low values 0.996 | locus YER155C, strain BEM2, hits give low values 1.04 | locus YER167W, strain BCK2, hits give low values 1.05 | locus YGL078C, strain dbp3, hits give low values 1.01 | locus YGL086W, strain mad1, hits give low values 0.999 | locus YGL248W, strain PDE1, hits give low values 1.03 | [5] 1.05 | locus YGR135W, strain pre9, hits give low values 0.976 | locus YGR252W, strain gcn5, hits give low values 0.936 | [6] 1.03 and 0.988 | locus YHR079C, strain IRE1 (second series), hits give low values 1.02 | [11] 0.999 | locus YHR094C, strain hxt1, hits give low values 1 | locus YHR129C, strain ARP1, hits give low values 1.02 | locus YHR200W, strain rpn10, hits give low values 1 | locus YIL066C, strain RNR3, hits give low values 1.06 | locus YIL073C, strain SPO22, hits give low values 1.03 | locus YIL125W, strain kgd1, hits give low values 1 | locus YIR030C, strain dcg1, hits give low values 1.04 | [12] 1.02 and 0.997 | locus YJL134W, strain LCB3, hits give low values 1.03 | locus YJL168C, strain set2, hits give low values 1 | locus YJL187C, strain SWE1 (second series), hits give low values 0.976 | [7] 1.04 | [13] 0.925 | locus YKL009W, strain mrt4, hits give low values 1.01 | locus YKL068W, hits give low values 1.01 | locus YKL085W, strain MDH1 (second series), hits give low values 1.02 | locus YKL085W, strain MDH1, hits give low values 1.02 | locus YKR001C, strain vps1, hits give low values 1.02 | [8] 1.17 | locus YLR058C, strain SHM2, hits give low values 0.995 | locus YLR102C, strain apc9, hits give low values 0.995 | [14] 0.989 | [9] 1.15 | locus YLR268W, strain sec22, hits give low values 0.989 | locus YLR330W, strain CHS5, hits give low values 1.03 | locus YLR342W, strain FKS1 (second series), hits give low values 1.01 | locus YLR371W, strain rom2, hits give low values 1 | locus YLR418C, strain cdc73, hits give low values 1.01 | locus YML016C, strain PPZ1, hits give low values 1.03 | locus YML032C, strain rad52, hits give low values 1.01 | locus YML124C, strain tub3, hits give low values 1.01 | locus YMR078C, strain ctf18, hits give low values 0.99 | locus YMR223W, strain ubp8, hits give low values 0.997 | [10] 1.09 | locus YNL067W, strain RPL9B, hits give low values 1.05 | [15] 0.926 | locus YNL233W, strain BNI4, hits give low values 1.05 | locus YNL250W, strain rad50, hits give low values 0.996 | locus YNL271C, strain bni1, hits give low values 0.994 | locus YNL298W, strain CLA4, hits give low values 0.99 | locus YNL307C, strain MCK1, hits give low values 1.01 | locus YNR052C, strain pop2, hits give low values 1.01 | locus YOL006C, strain TOP1, hits give low values 1.27 | locus YOL012C, strain htz1 0.899 | locus YOL147C, strain pex11, hits give low values 1 | [16] 1.02 | locus YOR069W, strain VPS5, hits give low values 1.02 | locus YOR136W, strain idh2, hits give low values 0.994 | locus YOR144C, strain elg1, hits give low values 1.01 | locus YOR184W, strain ser1, hits give low values 1.02 | [17] 1.01 | locus YOR316C, strain cot1, hits give low values 0.995 | [18] 0.994 | locus YPR119W, strain clb2, hits give low values 1.02 | locus YPR141C, strain kar3, hits give low values 1.01 | locus YPR163C, strain tif3, hits give low values 0.978 | locus YPR167C, strain met16, hits give low values 1.02 | strain wtn01, hits give low values 0.997
